Here are results for 40 compounds from the supplement of paper PMC9446081.

The structures appear in SMILES notation. ± gives the standard deviation of the averaged measurements.

Chain of MurC (C4ZRI6 whole entry, looked up): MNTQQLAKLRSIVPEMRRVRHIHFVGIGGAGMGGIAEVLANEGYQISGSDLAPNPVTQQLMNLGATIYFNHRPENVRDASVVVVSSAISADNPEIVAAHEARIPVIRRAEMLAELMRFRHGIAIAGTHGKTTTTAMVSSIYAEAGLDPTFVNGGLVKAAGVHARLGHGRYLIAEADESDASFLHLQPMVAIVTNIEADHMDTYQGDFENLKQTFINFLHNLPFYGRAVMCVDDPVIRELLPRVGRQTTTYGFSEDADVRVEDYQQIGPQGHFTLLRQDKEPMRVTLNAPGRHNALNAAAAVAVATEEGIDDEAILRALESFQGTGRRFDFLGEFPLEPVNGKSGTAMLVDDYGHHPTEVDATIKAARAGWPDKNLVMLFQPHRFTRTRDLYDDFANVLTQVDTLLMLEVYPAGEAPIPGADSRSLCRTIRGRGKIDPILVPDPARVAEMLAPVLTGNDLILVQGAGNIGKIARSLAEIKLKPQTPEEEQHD

This experiment concerns the target MurC (UniProt C4ZRI6). As to the kind of experiment: relative enzymatic activity vs untreated control (fraction); higher = less inhibition. The conditions noted are these: 100 µM; incubation time: 2 h at 37 C. As for the experimental part:
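In vitro enzymatic inhibition assays (ProFoldin kits) for 12 purified essential E. coli enzymes or complexes, each treated with 218 active antibacterial compounds at 100 µM for 2 h at 37°C. Read-outs were fluorescence or absorbance (phosphate detection, dye binding), converted to activity via standard curves and expressed relative to untreated DMSO controls.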
For `Cc1nnc(SCC2=C(C(=O)[O-])N3C(=O)C(NC(=O)Cn4cnnn4)C3SC2)s1.[Na+]` (stereo not given), the relative enzymatic activity is 1.05 ± 0.11.
`CN(C)c1ccc(O)c2c1CC1CC3C(N(C)C)C(O)=C(C(N)=O)C(=O)C3(O)C(O)=C1C2=O.Cl` (stereo not given) registered a relative enzymatic activity of 1.05 ± 0.025.
For `COC1C=COC2(C)Oc3c(C)c(O)c4c(O)c(c(C=NN5CCN(C)CC5)c(O)c4c3C2=O)NC(=O)C(C)=CC=CC(C)C(O)C(C)C(O)C(C)C(OC(C)=O)C1C` (stereo not given) the value was 0.282 ± 0.059; for `CCCC[P+](CCCC)(CCCC)Cc1ccc(NC(=O)[C@H](Cc2ccc3ccccc3c2)N/C(=N/C2CCCCC2)NC2CCCCC2)cc1`, 0.557 ± 0.44.
Under `CCn1cc(C(=O)O)c(=O)c2cc(F)c(N3CCNCC3)cc21` stands 1 ± 0.082; under `CN1CCN(c2c(F)cc3c(=O)c(C(=O)O)cn(CCF)c3c2F)CC1`, 1.02 ± 0.011.
Under `NCC[C@H](O)C(=O)N[C@@H]1C[C@H](N)[C@@H](O[C@H]2O[C@H](CN)[C@@H](O)[C@H](O)[C@H]2O)[C@H](O)[C@H]1O[C@H]1O[C@H](CO)[C@@H](O)[C@H](N)[C@H]1O` stands 1.05 ± 0.11; under `N[C@@H]1[C@H]2CN(c3nc4c(cc3F)c(=O)c(C(=O)O)cn4-c3ccc(F)cc3F)C[C@@H]12`, 0.885 ± 0.015; under `NC(C(=O)NC1C(=O)N2C(C(=O)O)=C(Cl)CSC12)c1ccccc1` (stereo not given), 0.944 ± 0.023.
Consider `COc1c(N2CCNC(C)C2)c(F)cc2c(=O)c(C(=O)O)cn(C3CC3)c12` (stereo not given), for which the relative enzymatic activity was found to be 1 ± 0.027.
Under `CC(N)O.Cc1cc(CC(C)CC(C)(C)C)n(O)c(=O)c1` (stereo not given) stands 1.11 ± 0.024.
Under `CC1(C)S[C@@H]2[C@H](NC(=O)[C@H](NC(=O)N3CCNC3=O)c3ccccc3)C(=O)N2[C@H]1C(=O)O` stands 0.907 ± 0.097.
For `O=C1NCCN1c1ncc([N+](=O)[O-])s1` the value was 1.008 ± 0.01.
In the case of `CON=C(C(=O)NC1C(=O)N2C(C(=O)OCOC(=O)C(C)(C)C)=C(C=Cc3scnc3C)CSC12)c1csc(N)n1` (stereo not given), the relative enzymatic activity was determined as 0.659 ± 0.044.
For `O=C1C=CC(=O)N1`, the relative enzymatic activity came to 0.992 ± 0.03.
For `Nc1c2ccccc2nc2ccccc12` the value was 0.998 ± 0.044; for `COC1=C(OC)C(=O)C(CCCCCCCCCC[P+](c2ccccc2)(c2ccccc2)c2ccccc2)=C(C)C1=O`, 0.344 ± 0.24.
As to `Nc1ncn(C2OC(CO)C(O)C2O)c(=O)n1` (stereo not given), the relative enzymatic activity turned out to be 0.989 ± 0.025.
For `CN(C)c1ccc(O)c2c1C[C@H]1C[C@H]3[C@H](N(C)C)C(=O)C(C(N)=O)=C(O)[C@@]3(O)C(=O)[C@H]1C2=O` the value was 0.99 ± 0.069; for `CN1CCN(c2c(F)cc3c(=O)c(C(=O)O)cn4c3c2OCN4C)CC1`, 0.954 ± 0.1.
`O=C(NC(CO)C(O)c1ccc([N+](=O)[O-])cc1)C(Cl)Cl` (stereo not given): the relative enzymatic activity turned out to be 1.04 ± 0.033.
For `O=C(Cn1cnnn1)NC1C(=O)N2C(C(=O)O)=C(CSc3nncs3)CSC12` (stereo not given) the value was 1.06 ± 0.098.
Under `NCCC(O)C(=O)NC1CC(N)C(OC2OC(CN)C(O)C(O)C2O)C(O)C1OC1OC(CO)C(O)C(N)C1O.O` (stereo not given) stands 1.0305 ± 0.00019; under `NC(=O)[C@@H]1C(=O)C[C@@H]2C[C@@H]3Cc4cccc(O)c4C(=O)[C@@H]3C(=O)[C@]2(O)C1=O`, 1.17 ± 0.092.
For `COC1(NC(=O)CSCC#N)C(=O)N2C(C(=O)[O-])=C(CSc3nnnn3C)CSC21.[Na+]` (stereo not given) the value was 1.59 ± 0.09; for `CON=C(C(=O)NC1C(=O)N2C(C(=O)[O-])=C(COC(C)=O)CSC12)c1csc(N)n1.[Na+]` (stereo not given), 0.961 ± 0.082.
Compound `COC(=O)N/N=C/c1c[n+]([O-])c2ccccc2[n+]1[O-]` returned a relative enzymatic activity of 1 ± 0.079.
For `Cc1cn(C2CC(N=[N+]=[N-])C(CO)O2)c(=O)[nH]c1=O` (stereo not given) the value was 1.01 ± 0.068; for `C=CC1=C(C(=O)O)N2C(=O)C(NC(=O)C(=NO)c3csc(N)n3)C2SC1` (stereo not given), 0.997 ± 0.02.
Consider `NCC1OC(OC2C(N)CC(N)C(OC3OC(CO)C(O)C(N)C3O)C2O)C(N)CC1O` (stereo not given), for which the relative enzymatic activity stood at 1.11 ± 0.046.
Under `CO/N=C1\CN(c2nc3c(cc2F)c(=O)c(C(=O)O)cn3C2CC2)C[C@@H]1CN` stands 0.717 ± 0.047; under `O=C(O)c1cn(C2CC2)c2cc(N3CCNCC3)c(F)cc2c1=O`, 1.03 ± 0.014; under `CN(C)C1C(O)=C(C(N)=O)C(=O)C2(O)C(O)=C3C(=O)c4c(O)cccc4C(C)(O)C3C(O)C12.Cl` (stereo not given), 1.09 ± 0.081.
For `CN[C@H]1CN(c2ccc3c(=O)c(C(=O)O)cn(-c4nccs4)c3n2)C[C@@H]1OC` the value was 1.035 ± 0.0069; for `CC1(C)S[C@@H]2[C@H](NC(=O)[C@H](N)c3ccccc3)C(=O)N2[C@H]1C(=O)OCOC(=O)[C@@H]1N2C(=O)C[C@H]2S(=O)(=O)C1(C)C`, 1.08 ± 0.1.
For `CCCC[P+](CCCC)(CCCC)Cc1ccc(NC(=O)[C@@H](Cc2ccc3ccccc3c2)N=C(NC2CCCCC2)NC2CCCCC2)cc1` the value was 0.817 ± 0.36.
With `C=C1c2cccc(O)c2C(=O)[C@@H]2C(=O)[C@]3(O)C(=O)[C@@H](C(N)=O)C(=O)[C@@H](N(C)C)[C@@H]3[C@@H](O)[C@H]12`, the relative enzymatic activity is 1.03 ± 0.034.
For `O=C1OC(=O)[C@H]2[C@@H]1[C@H]1CC[C@H]2O1` the value was 1.18 ± 0.093.
Regarding `CCn1cc(C(=O)O)c(=O)c2cc(F)c(N3CCN(C(=S)Nc4cc(C(F)(F)F)ccc4Cl)CC3)cc21`, the relative enzymatic activity worked out at 1.07 ± 0.069.
Under `CN(C)c1ccc(O)c2c1C[C@@H]1C[C@@H]3[C@@H](N(C)C)C(=O)C(C(N)=O)=C(O)[C@]3(O)C(=O)[C@H]1C2=O` stands 1.17 ± 0.024.
